# High-throughput results (PubChem BioAssay)
# IEC-6 cytotox: kills IEC-6 intestinal cells in KLF5 counter-screen. inhibition, % at 5 µM. IEC-6 cytotoxicity, luminescence viability. actives 0.78% (n = 290,000); in the data active means inhibition above about 22%
# aSyn UTR inh: 5' untranslated region of α-synuclein, MLPCN primary screen; AID 1813; alpha-synuclein 5'UTR reporter, inhibitor activity; actives 0.82% (n = 300,000); inhibition, % (tested at 7.5 µM); in the data active means inhibition above about 60%; inconclusive means no clear call, values can overlap the other calls;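 further: H4 neuroglioblastoma cells stably carrying SNCA 5'UTR luciferase fusion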
# KLF5 inhibitor: suppresses KLF5 promoter-driven expression; actives 0.23% (n = 290,000); AID 1700; DLD-1 KLF5 promoter-luciferase reporter, luminescence; inhibition, % at 5 µM;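 active means inhibition above a per-plate limit of that plate's mean compound inhibition plus 3 SD, cut at about 60% in these data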;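 further: higher means less KLF5 promoter-driven luciferase light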
# Ba/F3 V617F tox: lowers viability of Ba/F3 cells expressing EpoR and JAK2V617F; ATP luminescence; inhibition, % at 5.6 µM; actives 1.1% (n = 220,000);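 active means inhibition above the campaign mean plus 3 SD over all tested compounds, cut at about 24% in these data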;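 further: cytokine-independent growth of Ba/F3 cells driven by EpoR plus mutant JAK2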
# BaF3 tox: parental Ba/F3 viability inhibition as JAK2V617F counter-screen; CellTiter-Glo ATP luminescence; inhibition, % at 5.6 µM; actives 1.1% (n = 220,000); AID 1486;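 active means inhibition above a per-campaign cutoff, the mean inhibition of all tested compounds plus 3 SD, cut at about 27% in these data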
# APP 5UTR inh: APP translation inhibition. SH-SY5Y APP 5'UTR-luciferase reporter, luminescence. inhibition, % at 2 µM. actives 0.82% (n = 190,000);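 active means inhibition above a set limit, derived from the sample mean plus 3 SD, cut at about 45% in these data; inconclusive means one replicate passes the limit while the other fails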
# Numbers stand for hits; - = inactive; ? = inconclusive; . = not tested or not shown; ! = a repeat was not active. An excerpt weighted towards active compounds, which were near 2.1% of everything screened.
SMILES,IEC-6 cytotox,aSyn UTR inh,KLF5 inhibitor,Ba/F3 V617F tox,BaF3 tox,APP 5UTR inh
O=C1Nc2ccccc2C(=O)N2C[C@@H](O)C[C@H]12,-,-,-,.,.,.
CCCCc1cc(=O)oc2cc(C)cc(OC(C)C(=O)NCc3cccnc3)c12 (centres undefined),-,-,-,.,.,.
COc1ccc(-c2cc(C(F)F)n3ncc(C(=O)N4CCc5ccccc54)c3n2)cc1,-,?,-,-,-,87
COc1ccc(C(=O)N2N=C(c3cccc(NS(C)(=O)=O)c3)CC2c2cccs2)cc1 (centres undefined),-,-,-,.,.,.
COc1cc2cc(-c3ccc(OC)c(OC)c3C)nc(N)c2cc1OC,.,96,.,.,.,.
CCOc1cc(/C=N\NC(N)=O)cc(Br)c1OC(C)C,-,62,-,-,-,-
CCn1c(CC(=O)Nc2ccccc2)n[nH]c1=S,-,-,-,-,-,-
CCCCC(OC(=O)CN1C(=O)COc2ccccc21)C(=O)NC1CCCCC1 (centres undefined),-,-,-,.,.,.
COc1ccc(/C=C2\SC(=S)N(CCCC(=O)Nc3ccc(C(=O)O)cc3)C2=O)cc1OC,-,-,-,.,.,.
N#CCc1ccc(OC(=O)c2ccncc2)cc1,.,-,.,.,.,.
CC1=CC(C)(C)N(S(=O)(=O)c2ccc(F)cc2)c2ccc(C)cc21,-,-,-,-,-,-
COCCCN1C(=O)C(=O)/C(=C(/O)c2ccc(S(=O)(=O)N3CCOCC3)cc2)C1c1ccc(OC)cc1 (centres undefined),-,-,-,.,.,.
CC(=O)c1coc2c1cc(O)c1ccccc12,-,-,-,-,-,-
CC[n+]1c(/C=C/N(C)c2ccccc2)oc2ccc(Cl)cc21,-,-,-,54,59,-
O=S(=O)(c1ccc2c(c1)C(=NO)c1cc(S(=O)(=O)N3CCCCC3)ccc1-2)N1CCCCC1,-,96,-,-,-,-
Brc1ccc2c(c1)C(C1=NCCN1)c1ccccc1CS2 (centres undefined),67,-,-,74,66,94
CCN(CC)S(=O)(=O)c1ccc(N/N=C(\C)c2ccncc2)nc1,-,-,-,.,.,.
CCc1ccc(/C=C/c2c[nH]c3ccccc23)[n+](CC)c1,-,-,-,94,79,-
Cn1c(CNC(=O)c2ccc(F)cc2)nc2ccccc21,-,-,-,-,-,-
O=c1cccc2c1c1cc[nH]c3ccc(=O)n2c31,.,79,.,.,.,.
O=C(COC(=O)CNC(=O)c1ccc(Cl)c([N+](=O)[O-])c1)NC(=O)CN1CCCC1=O,.,-,.,.,.,.
COc1cc(CCC(=O)OCC(=O)N2CCc3ccccc32)cc(OC)c1OC,-,-,-,.,.,.
COc1cc(C)c(Cl)c(C)c1S(=O)(=O)NCc1cccnc1,-,-,-,-,-,46
CC(C)C(=O)NC(=S)/C=C1/N(C)c2ccccc2C1(C)C,-,-,-,30,57,-
CC(=O)Nc1ccc(C#Cc2ccc(NC(C)=O)cc2)cc1,-,74,-,-,-,-
SMILES,IEC-6 cytotox,aSyn UTR inh,KLF5 inhibitor,Ba/F3 V617F tox,BaF3 tox,APP 5UTR inh
C/C(=N\N1CCN(c2ccccc2)CC1)c1ccc(O)cc1,-,-,-,.,.,.
O=C(O)COC(=O)Cc1ccccc1Nc1c(Cl)cccc1Cl,-,-,-,.,.,.
O=C(O)CC1S/C(=N/N=C/C=C/c2ccccc2)NC1=O (centres undefined),-,-,-,-,97!,-
S=C(Nc1cccc(Cl)c1Cl)N1CCC2(CC1)OCCO2,-,-,-,-,30,-
CC(C)(C)NC(=O)CSc1nnc(NC(=O)c2ccccc2Cl)s1,-,-,-,-,-,46
Cn1c(NCc2ccccc2Cl)nc2ccccc21,.,-,.,.,.,.
CCOc1ccc(NC2=CC(=O)CC(c3ccco3)C2)cc1 (centres undefined),-,-,-,-,-,-
CCCCCCCCCCn1c2c(c(=N)c3c1CCC3)CCC2,56,71,-,99,96,-
Cc1ccsc1/C=N\NC(=O)c1n[nH]c2c1CCC2,-,69,-,-,-,-
COc1ccc(C(=O)CC(=O)c2ccc(F)cc2)cc1,.,-,.,.,.,.
COc1ccc(C(=O)Nc2cc(C)on2)c(OC)c1,-,-,-,.,.,.
N=c1ccn(CC(=O)c2ccc(-c3ccccc3)cc2)cc1,-,110,-,98,75,-
N#Cc1ccc(OCC(=O)NCC(c2cccs2)N2CCOCC2)cc1 (centres undefined),-,-,-,.,.,.
Cc1ccccc1Nc1c(-c2ccccn2)nc2ccccn12,-,64,-,-,-,-
N#C/C(=C/c1ccc(N2CCOCC2)o1)c1ccc(Br)cc1,-,-,-,58.2,61.7,-
Cn1c2ccccc2c(=O)c2cc(C#CC3(O)CCCCC3)ccc21,-,77,-,.,.,.
Cc1nn(CCCC(=O)NCCc2ccccc2)c(=O)c2nccn12,-,-,-,.,.,.
COc1ccc(CCNC(=O)c2cc(=O)c3cc(C)ccc3o2)cc1OC,-,-,-,.,.,.
COC(=O)c1ccc2c(c1)C(C)(C)C(/C=C/c1ccc(OC)c(OC)c1OC)=[N+]2C,-,102,-,-,-,-
COc1cccc(CN2CCNC(=O)C2CC(=O)NCC(C)(C)N2CCOCC2)c1OC (centres undefined),-,-,-,.,.,.
COc1ccc(C)cc1NC(=O)C(=O)NCc1ccncc1,-,-,-,-,96,-
Cc1ccc(Sc2ncccc2C(=O)NCc2cc([N+](=O)[O-])ccc2O)cc1C,-,-,-,.,.,.
COc1ccccc1NC(=O)COC(=O)c1ccccc1OCC(=O)Nc1ccc(SC(F)F)cc1,-,-,-,-,-,-
O=c1c(Cl)c(N2CCCCC2)cnn1-c1nc2ccccc2[nH]1,-,93,-,-,-,-
CCCCCCOC(=O)C[N+](C)(C)CCOC1CC2CCC1(C)C2(C)C (centres undefined),-,-,-,89,80,-
SMILES,IEC-6 cytotox,aSyn UTR inh,KLF5 inhibitor,Ba/F3 V617F tox,BaF3 tox,APP 5UTR inh
c1ccc(-c2noc(-c3ccc4c(c3)OCO4)n2)nc1,-,91,-,26,28,-
COC(=O)CCCNC(=O)CCc1nnc(-c2ccc(-c3ccccc3)cc2)o1,-,77,-,.,.,.
O=C(CSc1n[nH]c(-c2ccccn2)n1)Nc1ccc(F)cc1,-,73,-,.,.,.
CCCS(=O)(=O)c1ncc(Cl)c(C(=O)Nc2ccc(S(=O)(=O)Nc3ncccn3)cc2)n1,-,-,-,.,.,.
COc1ccc2nc(SCC(=O)N3CC(=O)Nc4ccccc43)c(C#N)cc2c1,-,-,-,-,-,60
COc1cc(CC(=O)NCc2ccc3c(c2)OCO3)cc(OC)c1OC,-,-,-,-,-,-
Cc1[nH]n(-c2ccccc2)c(=O)c1C=Nc1cccc2cccnc12,23,-,-,-,-,70
